Assay outcomes from PubChem.
A selection: hits, their analogues and other compounds. The true share with any hit is near 2.3%.
V-ATPase pH: alters yeast V-ATPase proton transport | AID 504577 | 0.37% of 350,000 active | S. cerevisiae, pHLuorin cytosolic pH fluorescence | response, % at 10 µM; in the data active means response mostly above about 7.3%, no sharp cut-off; inactive means mostly below about 5.4%; further: actives read high
ADAM10 inh: ADAM10 inhibition, QFRET primary screen; inhibition, % at 7 µM; recombinant ADAM10, EDANS/DABCYL FRET peptide cleavage, 3 h; O14672; AID 720582; 0.62% of 370,000 active;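 active means inhibition above a per-campaign cutoff equal to the mean of compounds falling between control-based bounds plus 3 SD, cut at about 20% in these data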
ADAM17 inh: ADAM17 inhibition, QFRET primary screen; 0.83% of 370,000 active; recombinant ADAM17, EDANS/DABCYL FRET peptide cleavage; inhibition, % at 6.95 µM; P78536; AID 720648;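 active means inhibition above the mean of compounds lying between control limits plus 3 SD, set per campaign, cut at about 8.5% in these data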
Target sequence (P78536 215-824 limits assumed): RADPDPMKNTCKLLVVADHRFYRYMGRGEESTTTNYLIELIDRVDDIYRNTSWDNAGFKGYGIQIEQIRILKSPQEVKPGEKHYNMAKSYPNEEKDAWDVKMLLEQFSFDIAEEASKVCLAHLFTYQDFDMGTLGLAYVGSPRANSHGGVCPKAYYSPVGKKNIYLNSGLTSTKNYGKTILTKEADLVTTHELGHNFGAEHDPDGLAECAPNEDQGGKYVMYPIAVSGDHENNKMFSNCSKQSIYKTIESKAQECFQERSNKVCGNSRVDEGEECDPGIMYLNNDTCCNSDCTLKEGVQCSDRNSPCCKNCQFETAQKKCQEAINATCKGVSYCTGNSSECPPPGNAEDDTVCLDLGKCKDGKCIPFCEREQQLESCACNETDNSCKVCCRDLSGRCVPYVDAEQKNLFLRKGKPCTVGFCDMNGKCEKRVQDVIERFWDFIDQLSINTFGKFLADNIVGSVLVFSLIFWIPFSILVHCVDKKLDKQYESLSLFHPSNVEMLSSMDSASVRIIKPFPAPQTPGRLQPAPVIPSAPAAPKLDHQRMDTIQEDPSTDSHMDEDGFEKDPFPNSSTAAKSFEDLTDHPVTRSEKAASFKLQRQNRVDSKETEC
proKLK7 act: activates the human kallikrein-7 zymogen. 0.9% of 370,000 active. activation, % at 7 µM. purified proKLK7, EDANS-DABCYL substrate fluorescence; 100% is mature enzyme control, 0% vehicle. P49862;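 active means activation above the mean of all tested compounds plus 3 SD, computed per campaign excluding outliers beyond control limits, cut at about 13% in these data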
ADAM10 confirm: human ADAM10 inhibition, confirmation | 1% of 2,100 active | inhibition, % at 6.95 µM | shares compounds with ADAM10 inh | ADAM10 QFRET peptide cleavage, EDANS fluorescence;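 active means inhibition above about 20% chosen separately for each screening run, limit read from the data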
ADAM17 counter: inhibits human ADAM17 in ADAM10 exosite counter-screen | shares compounds with ADAM10 inh | ADAM17 QFRET peptide cleavage, EDANS fluorescence | inhibition, % at 6.95 µM | 0.5% of 2,100 active | AID 743214;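 active means mean triplicate inhibition above the solvent-only control wells' mean plus 3 SD, cut at about 12% in these data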
Each line names hits and unclear results; the compound was inactive in the other large screens (follow-up assays come after a bar, where shown); ! = a repeat was not active.

CC(C)C[C@@H](CN1CCCC1CN1C(=S)NC[C@@H]1Cc1ccc(O)cc1)N1C[C@H](Cc2ccc(O)cc2)N(CCc2ccccc2)C1=S (stereo not given in full)	ADAM10 inh 33, ADAM17 inh 11 | ADAM10 confirm inactive | ADAM17 counter inactive
CCc1cc(=O)oc2cc(OS(C)(=O)=O)ccc12	none
CN(Cc1ccccc1)C(=O)OCc1cn(Cc2ccccc2Cl)nn1	none (no result: V-ATPase pH)
NC(=O)[C@@H]1CC2(CC(c3cccc(NC(=O)CC(c4ccccc4)c4ccccc4)c3)=NO2)CN1C(=O)COc1ccc(Cl)cc1 (stereo not given in full)	ADAM10 inh 23 | ADAM10 confirm inactive | ADAM17 counter inactive
CN(C)c1ccc(C(CNS(=O)(=O)c2ccc(F)cc2)c2c[nH]c3ccccc23)cc1 (stereo not given)	ADAM10 inh 22 | ADAM10 confirm inactive | ADAM17 counter inactive
COc1ccc(-n2c(CSc3ccc(Cl)cc3)n[nH]c2=S)cc1	none (no result: V-ATPase pH)
CCCCCCCCN1C(=O)[C@@H](CC(=O)NCc2ccc(OC)c(OC)c2)C[C@@]2(C(=O)OC)C1=C[C@H](C(C)C)O[C@@H]2C1CC1	ADAM10 inh 22 (no result: V-ATPase pH) | ADAM10 confirm inactive | ADAM17 counter inactive
COC(=O)[C@]12C[C@H](CC(=O)NCCCCc3ccccc3)C(=O)N(Cc3ccc4c(c3)OCO4)C1=C[C@H](C(C)C)O[C@@H]2C1CC1	ADAM10 inh 21 (no result: V-ATPase pH) | ADAM10 confirm inactive | ADAM17 counter inactive
C#CCn1c(S(=O)(=O)Cc2ccc(C)cc2)nc(-c2ccccc2)c1-c1ccccc1	ADAM10 inh 23 | ADAM10 confirm inactive | ADAM17 counter inactive
CCOP(=O)(OCC)C(NC(=O)Nc1ccc(Cl)c(Cl)c1)c1ccccc1 (stereo not given)	ADAM10 inh 22 | ADAM10 confirm inactive | ADAM17 counter inactive
Cc1ccc(/C=C/C(=O)c2ccc([N+](=O)[O-])o2)cc1	none (no result: V-ATPase pH)
O=C(N/N=C/c1cccc(O)c1)c1cc(-c2ccccc2)nc2ccccc12	none
Cc1ccc(Nc2nc(N)nc(CN3CCN(c4ccccc4)CC3)n2)cc1Cl	none
COc1ccc(C(=O)OCCCN(C)C2CN(Cc3cn(Cc4ccccc4C(F)(F)F)nn3)S(=O)(=O)C2)cc1OC (stereo not given)	none (no result: V-ATPase pH)
COc1ccc(CNS(=O)(=O)c2cc(Cl)ccc2N2CC[C@@H](O)C2)cc1	none (no result: V-ATPase pH)
C[C@H]1Cn2cnc(C(=O)N(C)Cc3ccccc3)c2C(=O)N1	none (no result: V-ATPase pH)
S=C(Nc1ccc(Oc2ccccc2)cc1)N1CCN(c2ccccn2)CC1	ADAM10 inh 22 | ADAM10 confirm inactive | ADAM17 counter inactive
CCCCn1c(N)c(N(CCOC)C(=O)c2cc(C)oc2C)c(=O)[nH]c1=O	ADAM10 inh 51 | ADAM10 confirm inactive | ADAM17 counter inactive
COc1ccc(C(=O)COC(=O)/C=C/c2ccc(S(=O)(=O)Nc3cccc(S(N)(=O)=O)c3)cc2)cc1	ADAM10 inh 21 | ADAM10 confirm inactive | ADAM17 counter inactive
CC(C)(C)S(=O)N1Cc2cc(C(=O)N[C@@H]3CCN(Cc4ccccc4)C3)nc(-c3cccc(-c4cc5ccccc5o4)c3)c2[C@@H]1CCO (stereo not given in full)	ADAM10 inh 20 (no result: V-ATPase pH) | ADAM10 confirm inactive | ADAM17 counter inactive
COc1cc(CNC(C)(C)CO)ccc1OCC(=O)NC(C)(C)C	none
OC(c1ccc(F)cc1)c1nc(-c2cccc(C(F)(F)F)c2)cs1 (stereo not given)	none (no result: V-ATPase pH)
O=C(N/N=C/c1cn(-c2cccs2)nc1-c1ccccc1)c1ccccc1Cl	ADAM10 inh 20 | ADAM10 confirm inactive | ADAM17 counter inactive
COc1ccc(CNCc2ccncc2)c(OC)c1	none
COc1ccccc1NC(=O)c1ccccc1NC(=O)c1cccs1	ADAM10 inh 21 | ADAM10 confirm inactive | ADAM17 counter inactive
CCOC(=O)[C@@H]1[C@H]2COc3ccc(Br)cc3[C@H]2N2C(=O)N(c3ccc(F)cc3)C(=O)[C@]12C	ADAM10 inh 25 | ADAM10 confirm inactive | ADAM17 counter inactive
COc1ccc(N2CCN(Cc3nc(N)nc(Nc4ccc(C)c(Cl)c4)n3)CC2)cc1	ADAM10 inh 21 | ADAM10 confirm inactive | ADAM17 counter inactive
COc1ccc(Nc2nc(-c3ccccc3O)nc3ccccc23)cc1	ADAM10 inh 21 | ADAM10 confirm inactive | ADAM17 counter inactive
COCCOC(=O)C1=C(C)NC(C)=C(C(=O)OC(C)C)C1c1cccc([N+](=O)[O-])c1 (stereo not given)	ADAM10 inh 22! | ADAM10 confirm inactive | ADAM17 counter inactive
CC1(C)CC(=O)C2=C(C1)OC(N)=C(C#N)C2C#Cc1ccccc1 (stereo not given)	none
C=CCC[C@@H](Cc1ccc(F)cc1)C(=O)OC[C@@H](Cc1c[nH]c2ccccc12)NC(=O)[C@H](CC=C)CC(=O)NCCO	none
CCn1c(=O)cc(N2CCN(c3cccc(C(F)(F)F)c3)CC2)[nH]c1=O	none (no result: V-ATPase pH, proKLK7 act)
CCCCNS(=O)(=O)CC1NCCc2ccccc21 (stereo not given)	none (no result: V-ATPase pH)
Oc1ccc(C[C@H]2CNC(=S)N2C[C@H]2CCCN2C[C@H](Cc2ccccc2)N2C[C@H](Cc3ccc(O)cc3)N(CCc3ccccc3)C2=S)cc1	ADAM10 inh 28 (no result: V-ATPase pH) | ADAM10 confirm inactive | ADAM17 counter inactive
COc1ccc(-n2c(SCC(=O)Nc3ccccc3-c3ccccc3)nnc2-c2ccccn2)cc1	none (no result: V-ATPase pH)
COC(=O)[C@]12C[C@H](CC(=O)NCc3cccc(C(F)(F)F)c3)C(=O)N(Cc3ccc4c(c3)OCO4)C1=C[C@H](C(C)C)O[C@@H]2C1CC1	ADAM10 inh 20 (no result: V-ATPase pH) | ADAM10 confirm inactive | ADAM17 counter inactive
CC(C)N1C(=O)C(Cc2nc3ccccc3c(=O)n2-c2ccccc2)c2ccccc21 (stereo not given)	ADAM10 inh 86 | ADAM10 confirm inactive | ADAM17 counter inactive
COC(=O)c1cc(-c2c(C)noc2C)c(=O)n2c1CCC2	none (no result: V-ATPase pH)
NC(=O)[C@H]1CC2(CC(c3cccc(NC(=O)CC(c4ccccc4)c4ccccc4)c3)=NO2)CN1C(=O)c1ccccc1C(=O)c1ccccc1 (stereo not given in full)	ADAM10 inh 20 | ADAM10 confirm inactive | ADAM17 counter inactive
CCC1(c2ccccc2)NC(=O)N(CC(=O)N(CC(=O)Nc2ccccc2C(F)(F)F)Cc2ccco2)C1=O (stereo not given)	ADAM10 inh 81 | ADAM10 confirm inactive | ADAM17 counter inactive
